This is a sample that favours compounds with a hit; in the whole collection about 6.3% have one here.
ATXN viability: viability counter-screen for ATXN expression inhibitors; S2 cells (HEK-293 line with an ATXN2-luciferase reporter) viability, CellTiter-Fluor protease fluorescence, 24 h; Potency, µM (doses to about 56.7 µM), usual class: cytotoxic; 400,000 compounds, 0.49% hits; AID 651635; also: nearly all actives have a fitted effect of over 40% in size
RORg inh: ROR gamma (mouse) transcription inhibition | P51450 | Drosophila S2 Gal4-RORgamma UAS-luciferase reporter, 20 h | Potency, µM (top dose mostly 53.6 µM), for inactives: at the highest dose activity change, negative = inhibition, actives largely listed as inhibitors | 310,000 compounds, 5.4% hits; also: % is scaled to controls: 0 for no effect and ±100 for the full control effect; nearly all actives have a fitted effect of over 60% in size
Target sequence (P51450 whole entry, looked up, the tested form may be a part): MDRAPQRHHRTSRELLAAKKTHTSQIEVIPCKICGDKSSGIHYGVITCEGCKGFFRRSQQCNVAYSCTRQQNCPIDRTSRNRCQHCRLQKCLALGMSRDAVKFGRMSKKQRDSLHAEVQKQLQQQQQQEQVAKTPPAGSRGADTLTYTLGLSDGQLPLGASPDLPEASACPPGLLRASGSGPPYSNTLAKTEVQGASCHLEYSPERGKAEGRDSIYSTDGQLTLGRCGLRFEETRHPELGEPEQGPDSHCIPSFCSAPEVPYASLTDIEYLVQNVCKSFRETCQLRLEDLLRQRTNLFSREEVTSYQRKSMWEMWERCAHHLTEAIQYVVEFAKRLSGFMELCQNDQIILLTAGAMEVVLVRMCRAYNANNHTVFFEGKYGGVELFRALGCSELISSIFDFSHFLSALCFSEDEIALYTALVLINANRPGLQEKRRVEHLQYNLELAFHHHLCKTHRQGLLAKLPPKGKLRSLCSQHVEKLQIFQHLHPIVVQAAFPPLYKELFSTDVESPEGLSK
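In this cell-based reporter format, copper sulfate (700 uM final) drives Gal4–ROR gamma fusion expression from a metallothionein promoter in Drosophila Schneider cells; compounds preincubated 1 hr, reporter read after 20 hr at ambient temperature.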
HepG2 tox: counter-screen for TGF-b inhibitors: cytotoxicity in HepG2 cells; HepG2 CAGA-GFP viability, ATP luminescence, 18 h; Potency, µM (titrated, usually from 46.1 µM), inactives show top-dose activity change, negative = cytotoxicity, usual class: cytotoxic; 410,000 compounds, 0.76% hits; AID 588856
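HepG2 CAGA-GFP cells (1000/well, DMEM with 1% FBS) received compound, then TGF-beta at 500 pg/mL final, and were incubated 18 hours at 37 degrees C. Viability was read by CellTiter-Glo luminescence. Media-only wells were set as complete cell-killing and DMSO as no toxicity.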
ATXN2 expr inh: reduces ATXN2 reporter expression in HEK-293 cells; 360,000 compounds, 0.72% hits; HEK-293 ATXN2-luciferase reporter, luminescence, 24 h; Potency, µM (titrated, usually from 57 µM), for the others: top-dose activity change, negative = inhibition, usual class: inhibitors; also: % is scaled to controls: 0 for no effect and ±100 for the full control effect; nearly all actives have a fitted effect of over 55% in size
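qHTS (up to 57 uM final) was run with 24 h compound exposure of reporter cells at 37 °C. Each well was multiplexed: SteadyGlo luminescence measured ATXN2-luciferase expression after a fluorogenic Gly-Phe-AFC viability readout (25 uM final).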
TGFb SMAD3 inh: inhibitors of TGF-b signaling; AID 588855; HepG2 CAGA-GFP TGF-b/SMAD3 reporter, GFP fluorescence, 18 h; TGF-beta stimulated, 500 pg/mL final; Potency, µM (series often up to 46.1 µM), for inactives: at the highest dose activity, negative = inhibition, usual class: inhibitors; 410,000 compounds, 1.2% hits; also: % is scaled to controls: 0 for no effect and ±100 for the full control effect; nearly all actives have a fitted effect of over 65% in size
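Smad-responsive CAGA-GFP expression was quantified in HEPG2 cells exposed to compounds and 500 pg/mL final TGF-beta for 18 h at 37 degrees C; unstimulated wells defined full inhibition.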
Gal4-VP16 FLuc: counter-screen for ROR gamma inhibitors: Gal4-VP16 reporter | Potency, µM (doses to about 53.6 µM), inactives show at the top dose activity, negative = inhibition, actives largely listed as inhibitors | 310,000 compounds, 3.5% hits | Drosophila S2 Gal4-VP16 UAS-luciferase, luminescence, 20 h | AID 2546;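 also: Gal4-VP16 expression switched on by copper sulfate through the metallothionein promoter; % is scaled to controls: 0 for no effect and ±100 for the full control effect; nearly all actives have a fitted effect of over 50% in size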
The depositor's hits bear a star; i = inactive; ? = inconclusive; . = not tested or not shown; [ ] = another dose, or the depositor's remark. Calls follow the shape of the dose curve; as a rule, active = well fitted curve in the direction sought with a large enough effect; inconclusive = small, poorly fitted or top-dose-only effect, or another doubt; inactive = no such curve, though single readings can be large; an effect the other way counts as inactive or inconclusive. Potency is read from the fitted curve at half-maximal effect.

SMILES	ATXN viability	RORg inh	HepG2 tox	ATXN2 expr inh	TGFb SMAD3 inh	Gal4-VP16 FLuc
COc1cc(C(=O)NCCC(=O)NC(C)C)cc(OC)c1OC	i	-9.2%	-1.6%	-26.7%	3.3%	7.6%
Cc1c(C=O)ccc(N(C)C)c1C	.	.	4.7%	.	-1.2%	.
CCOC(=O)Cn1nc(-c2ccccc2)c2cnc3ccc(OCC)cc3c21	i	.	-6.0%	-11.8%	0.0%	.
OC[C@@H]1CN(Cc2cccs2)C[C@H](n2cnc3c(N4CCCC4)ncnc32)O1	i	.	-1.8%	8.3%	37.6%	.
CC(C)C[C@H](NC(=O)c1nc[nH]c1C(=O)N1CCN(c2ccccc2)CC1)C(=O)OCc1ccccc1	i	5.01µM*	-38.9%	-17.0%	?	?
COc1ccc(NC(=O)NCCCN2CCN(c3cc(C)ccc3C)CC2)cc1	?	1.8%	12.6µM*	?	?	-15.5%
COc1cc2[nH]c(=S)nc(NCc3ccccc3)c2cc1OC	i	7.08µM*	-18.8%	12.0%	-6.6%	?
COc1ccc(-c2cn3cc(C)ccc3n2)cc1Br	i	?	-11.3%	99.4%	7.4%	7.08µM*
COC(=O)CCn1c(C)cc(C(=O)COc2ccccc2C(N)=O)c1C	i	-8.3%	-2.2%	-12.4%	5.2%	?
Cc1ccc(S(=O)(=O)CCOC(=O)CNC(=O)OCc2ccccc2)cc1	i	.	0.7%	.	3.1%	.
Cc1cccc(-c2nnc3sc(-c4ccccc4C)nn23)c1	i	?	12.6µM*	-18.0%	-3.8%	1.8%
CCCc1ccc(O)c(N=Cc2cc(Br)cc(OCC)c2O)c1	i	7.08µM*	-49.9%	?	?	12.6µM*
COc1ccccc1C(=O)N/C(=N/c1nc(C)cc(C)n1)Nc1ccccc1	?	10µM*	-35.0%	-11.4%	?	?
Cc1cc(C(=O)Nc2ccccc2-c2nc(CNC(=O)c3sc(C)nc3C)c(C)o2)c(C)o1	i	.	.	.	.	.
Nc1ncnc(Sc2ncccn2)c1[N+](=O)[O-]	23.8µM*	3.98µM*	11.2µM*	?	10µM*	7.08µM*
CS(=O)(=O)N(CCc1ccccc1)CC(=O)N1CCN(Cc2ccc3c(c2)OCO3)CC1	i	35.4%	-1.5%	-16.0%	-11.2%	?
COc1ccc(Nc2nc(OC)nc(OC)n2)cc1	i	32.0%	-0.9%	.	15.4%	-7.9%
CC(C)CC(=O)NC(=S)Nc1cccc2nsnc12	i	7.94µM*	-5.6%	5.4%	-17.8%	-7.1%
NNC(=S)NCc1ccccc1	i	2.82µM*	-12.2%	-2.3%	?	10µM*
O=C(Cc1ccccc1)N[C@H](c1ccccc1)P(=O)(O)CO	i	2.82µM*	3.0%	-4.4%	13.0%	-4.4%
Cc1ccc(S(=O)(=O)NCC(c2ccco2)N2CCN(c3ccccc3F)CC2)cc1 (configuration not stated)	.	.	-0.4%	.	0.0%	.
CCN1C(=O)C(=Cc2cccc(OC)c2Oc2ccc([N+](=O)[O-])cc2[N+](=O)[O-])SC1=S	12.6µM*	?	-13.8%	22.4µM*	0.0%	?
O=C(NNc1ncnc2c1cnn2-c1cccc(Cl)c1)c1ccco1	i	5.01µM*	-3.8%	11.3%	-22.8%	7.08µM*
COc1cccc(NC(=S)NC(Cc2ccccc2)c2ccccc2)c1 (configuration not stated)	i	.	-23.9%	.	22.4µM*	.
COC(=O)c1ccc2c(=O)n(CCCCCC(=O)O)c(=O)[nH]c2c1	i	10µM*	-13.3%	-6.9%	0.9%	15.8µM*
SMILES	ATXN viability	RORg inh	HepG2 tox	ATXN2 expr inh	TGFb SMAD3 inh	Gal4-VP16 FLuc
O=C(CNC(=O)c1ccc(Br)o1)NNC(=O)c1ccccc1	i	.	21.1%	6.9%	-4.5%	.
CC(=O)Nc1c(C)ccc2nsnc12	i	?	2.6%	6.3%	5.5%	-5.9%
Cc1cc(C)cc(OCC(=O)N/N=C/c2ccccn2)c1	i	-21.1%	-13.8%	-5.3%	3.4%	-4.4%
Cc1cccc(/N=C2/NC(=O)C(Cc3ccccc3)S2)n1 (configuration not stated)	i	-22.7%	-7.7%	-12.6%	-28.4%	-16.9%
CCc1ccc(-c2nc3c(=O)n(C)c(=O)nc-3n(CC)n2)cc1	.	.	1.26µM*	.	0.891µM*	.
COc1cc(C(O)c2nc(-c3cccc(F)c3)cs2)ccc1F (configuration not stated)	i	.	-23.4%	14.8%	28.8%	.
CC(C)N(C(=O)[C@H]1C[C@H](CC(=O)NCc2cccc(C(F)(F)F)c2)C(=O)N2CCc3c([nH]c4cc(CCC(=O)N(C)C)ccc34)[C@]12C)C(C)C	15.8µM*	.	-22.1%	?	?	.
Cc1cccc(Cl)c1NC(=S)NN	i	5.01µM*	-56.1%	-13.5%	-12.7%	?
Cc1cccc2cc(C#N)c(NCCNC(=S)NCCCN3CCOCC3)nc12	i	3.98µM*	-30.1%	-26.0%	0.1%	-2.3%[0.365 µM]
CN(C)CCCN(C(=O)CCOc1ccccc1)c1nc2c(F)cccc2s1	.	8.91µM*	11.2µM*	-32.2%	?	-29.7%
COc1cccc2sc(Nc3nc(-c4ccccn4)cs3)nc12	.	0.0447µM*	.	.	.	.
COc1ccc(CNC(=O)Nc2nc(C(N)Cc3ccc(Cl)cc3)cs2)cc1 (configuration not stated)	i	.	-94.2%	?	?	.
O=C(Nc1ccccc1-c1ccccc1)C(c1ccccc1)c1ccccc1	i	44.1%	-8.8%	-2.9%	0.2%	-5.2%
O=C(CC1C(=O)NCCN1Cc1ccc(F)cc1)NCCOc1cccnc1 (configuration not stated)	i	-6.4%	8.6%	-23.4%[11.3 µM]	5.2%	-8.3%
OCC[C@@H]1C[C@H](O)[C@@H](O)[C@]2(OCc3cc(Cl)ccc32)O1	i	.	-40.3%	-2.1%	-4.2%	.
CCOc1ccc(-c2nc(SCC(=O)Nc3ccc4c(c3)OCO4)c(-c3ccc(F)cc3)[nH]2)cc1	i	.	-28.3%	3.5%	-12.6%	.
